PLC-beta3 inh: PLC-beta3 (human) inhibition, primary screen; Q01970; Purified PLC-beta3, fluorogenic substrate, fluorescence; inhibition, % at 12.2 µM; actives 0.18% (n = 370,000); AID 720704; in the data active means inhibition above about 11%
Target sequence (Q01970 whole entry, looked up): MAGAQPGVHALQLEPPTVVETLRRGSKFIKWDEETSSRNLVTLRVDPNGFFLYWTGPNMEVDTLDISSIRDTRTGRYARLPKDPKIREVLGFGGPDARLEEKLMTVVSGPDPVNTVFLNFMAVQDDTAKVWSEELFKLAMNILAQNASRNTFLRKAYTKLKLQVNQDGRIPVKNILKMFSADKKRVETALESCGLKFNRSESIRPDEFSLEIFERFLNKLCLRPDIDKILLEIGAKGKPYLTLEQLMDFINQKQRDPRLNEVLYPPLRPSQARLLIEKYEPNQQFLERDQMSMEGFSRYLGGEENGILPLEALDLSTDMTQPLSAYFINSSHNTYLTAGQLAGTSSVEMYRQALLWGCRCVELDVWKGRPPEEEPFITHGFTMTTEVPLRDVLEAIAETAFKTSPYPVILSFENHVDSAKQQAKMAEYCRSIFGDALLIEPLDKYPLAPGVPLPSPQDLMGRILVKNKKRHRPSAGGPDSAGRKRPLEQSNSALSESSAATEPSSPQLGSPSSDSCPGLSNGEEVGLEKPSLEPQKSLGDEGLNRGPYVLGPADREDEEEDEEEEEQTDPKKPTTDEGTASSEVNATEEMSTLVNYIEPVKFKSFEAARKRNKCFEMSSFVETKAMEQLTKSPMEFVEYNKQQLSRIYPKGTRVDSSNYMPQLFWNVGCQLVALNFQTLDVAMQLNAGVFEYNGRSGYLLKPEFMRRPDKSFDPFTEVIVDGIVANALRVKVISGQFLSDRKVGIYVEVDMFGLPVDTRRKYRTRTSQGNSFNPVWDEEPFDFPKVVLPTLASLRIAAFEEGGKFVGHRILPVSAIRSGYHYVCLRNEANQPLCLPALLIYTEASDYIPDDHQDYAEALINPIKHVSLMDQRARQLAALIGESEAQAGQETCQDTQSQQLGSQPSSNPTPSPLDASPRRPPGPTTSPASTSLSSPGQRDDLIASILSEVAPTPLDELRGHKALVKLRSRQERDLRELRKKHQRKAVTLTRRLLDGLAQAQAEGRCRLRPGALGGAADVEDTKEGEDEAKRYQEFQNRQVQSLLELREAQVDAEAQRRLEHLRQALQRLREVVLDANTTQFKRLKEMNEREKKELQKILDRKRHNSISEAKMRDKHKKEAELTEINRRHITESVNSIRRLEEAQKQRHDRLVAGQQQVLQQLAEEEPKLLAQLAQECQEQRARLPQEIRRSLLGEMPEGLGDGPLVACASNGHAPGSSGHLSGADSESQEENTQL
PLC-gamma1 inh: inhibitors of human phospholipase C gamma1 | AID 720700 | actives 0.84% (n = 370,000) | inhibition, % at 12.2 µM | purified PLC-gamma1, fluorogenic substrate, fluorescence; in the data active means inhibition above about 9.5%
sPLA2-III inh: Inhibits HGIII-sPLA2 liposome hydrolysis, primary screen; actives 0.56% (n = 370,000); QFRET BODIPY PC-A2 liposome hydrolysis, fluorescence; inhibition, % at 12.2 µM; AID 743126; Q9NZ20;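 active means inhibition above mean plus 3 SD of compounds lying within the high and low control bounds, cut at about 19% in these data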
ADAM10 inh: inhibitors of human ADAM10. actives 0.62% (n = 370,000). recombinant ADAM10, EDANS/DABCYL FRET peptide cleavage, 3 h. O14672. inhibition, % at 7 µM;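 active means inhibition above a per-campaign cutoff equal to the mean of compounds falling between control-based bounds plus 3 SD, cut at about 20% in these data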
ADAM17 inh: inhibitors of human ADAM17 | P78536 | recombinant ADAM17, EDANS/DABCYL FRET peptide cleavage | inhibition, % at 6.95 µM | actives 0.83% (n = 370,000) | AID 720648;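 active means inhibition above the mean of compounds lying between control limits plus 3 SD, set per campaign, cut at about 8.5% in these data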
KLK7 zymogen act: activates the human kallikrein-7 zymogen. P49862. purified proKLK7, EDANS-DABCYL substrate fluorescence; 100% is mature enzyme control, 0% vehicle. activation, % at 7 µM. actives 0.9% (n = 370,000). AID 652039;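 active means activation above the mean of all tested compounds plus 3 SD, computed per campaign excluding outliers beyond control limits, cut at about 13% in these data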
ADAM10 confirm: confirmation of inhibitors of human ADAM10; inhibition, % at 6.95 µM; ADAM10 QFRET peptide cleavage, EDANS fluorescence; shares compounds with ADAM10 inh; actives 1% (n = 2,100);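 active means inhibition above about 20% chosen separately for each screening run, limit read from the data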
ADAM17 counter: inhibits human ADAM17 in ADAM10 exosite counter-screen; shares compounds with ADAM10 inh; ADAM17 QFRET peptide cleavage, EDANS fluorescence; inhibition, % at 6.95 µM; actives 0.5% (n = 2,100);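 active means mean triplicate inhibition above the solvent-only control wells' mean plus 3 SD, cut at about 12% in these data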
Each line names hits and unclear results; the compound was inactive in the other large screens (follow-up assays come after a bar, where shown). Sampled rows, rich in hits. Any-hit rate of the full collection: about 3.4%.

CCOC(=O)C1(C(=O)OCC)Cc2c([nH]c3ccccc23)[C@]2(N1)C(=O)N(C)c1ccc(Br)cc12	PLC-gamma1 inh 10.4, ADAM10 inh 25.3, ADAM17 inh 12.3 | ADAM10 confirm inactive | ADAM17 counter inactive
CN1CCCCC(NC(=O)CCl)C1=O (configuration not stated)	none
C=CCn1c(SCC(=O)NNC(=O)Nc2ccc(C)cc2)nnc1-c1ccccc1	none
CCNC(=O)c1cc2c(c(-c3cccc(-c4cccc(C(=O)N(C)C)c4)c3)n1)[C@@H](CCO)N(S(=O)C(C)(C)C)C2 (some centres not stated)	none
CCOC(=O)C1=C(c2ccccc2)NC(=S)NC1c1cccc([N+](=O)[O-])c1 (configuration not stated)	none
N#Cc1c(-c2ccccc2)c(-c2ccccc2)n(Cc2ccco2)c1NC(=O)c1cccs1	ADAM10 inh 19.8 | ADAM10 confirm 21.0 | ADAM17 counter inactive
O=C(CSc1nc2ccccc2[nH]1)Nc1ccc2c(c1)CCC2	ADAM10 inh 20.2 | ADAM10 confirm inactive | ADAM17 counter inactive
O=c1cc(N2CCN(c3ccnc4cc(Cl)ccc34)CC2)[nH]c(=O)n1C1CCCCC1	none (no result: KLK7 zymogen act)
C/C(N)=C(/C#N)C(=O)CSc1nn(-c2ccc(Cl)cc2)c(=S)s1	ADAM10 inh 24 | ADAM10 confirm inactive | ADAM17 counter inactive
CSCCCNC(=O)CN1C(=O)C2CCCCN2C(=O)c2ccccc21 (configuration not stated)	none
COc1ccc([C@@H]2[C@@H]3C(=O)N(C(C)(C)C)C(=O)[C@@H]3[C@]3(Cc4ccccc4)C(=O)N(c4ccc(OC)cc4)C(=O)N23)cc1	ADAM10 inh 23 | ADAM10 confirm inactive | ADAM17 counter inactive
CC(C)c1c(C(=O)N/N=C/c2ccc3c(c2)OCO3)nnn1-c1nonc1N	none
O=C(NCc1ccc(Cl)cc1)C1CCC(=O)N(C2CC2)C1 (configuration not stated)	none
O=C(Cc1c[nH]c2ccccc12)Nc1ccc(Nc2ccncc2)cc1	none
Cc1cc(Cl)ccc1NC(=O)CN1CCC(C(O)(c2ccccc2)c2ccccc2)CC1	ADAM10 inh 26.2, ADAM17 inh 8.7 | ADAM10 confirm inactive | ADAM17 counter inactive
Cc1ccccc1Cn1cc(COC(=O)NCCc2c[nH]c3ccccc23)nn1	none
Nc1cc([N+](=O)[O-])cc2oc(-c3ccccc3)cc12	ADAM10 inh 25 | ADAM10 confirm inactive | ADAM17 counter inactive
CCOc1ccc(N2C(=O)/C(=C/c3cc(OC)c(OC)c(OC)c3)N(CC(=O)OC)C2=S)cc1	ADAM10 inh 20 | ADAM10 confirm inactive | ADAM17 counter inactive
S=c1[nH]nc(CCc2ccccc2)n1-c1ccccc1	none
COc1ccc(-c2c(C(=O)c3ccccc3)[nH]c(N)c2C(=O)NCCc2c[nH]c3ccccc23)cc1	none
O=C1/C(=C/c2cccs2)SC(=S)N1CCCC(=O)N(CCO)c1ccccc1	ADAM10 inh 24 | ADAM10 confirm inactive | ADAM17 counter inactive
CC(=O)c1cccc(NC(=O)Nc2ccccc2)c1	none
COCCCNC(=O)C[C@H]1C[C@@]2(C(=O)OC)C(=C[C@H](C3CCCC3)O[C@@H]2C)N(Cc2ccc(Cl)cc2Cl)C1=O	none
Clc1ccc(CSc2nnc(CNc3cccc(Cl)c3)o2)cc1	ADAM10 inh 20 | ADAM10 confirm inactive | ADAM17 counter inactive
CCOc1cc(/C=C/c2ccc3cccc([N+](=O)[O-])c3n2)ccc1O	ADAM10 inh 22 | ADAM10 confirm inactive | ADAM17 counter inactive
Cc1ccccc1Cn1cc(CN2[C@H](Cc3ccccc3)COc3cc(Br)ccc3S2(=O)=O)nn1	none
O=C(CCc1ccccc1)N[C@H]1[C@H](OC(=O)c2cnccn2)CCC[C@@]12C(=O)N(Cc1ccccc1)c1ccccc12	none
COc1ccc(S(=O)(=O)N2CCN(c3ccccc3)CC2)cc1OC	none
COc1ccccc1Oc1coc2cc(OCC(N)=O)ccc2c1=O	none
CCCn1c(SCC(=O)N2CC(=O)Nc3ccccc32)nc2ccccc21	none
COc1cc(OC)cc(C(=O)N[C@H](C(=O)OCC(=O)Nc2ccc(C(C)C)cc2)C(C)C)c1	ADAM10 inh 21 | ADAM10 confirm inactive | ADAM17 counter inactive
COc1cc(C(=O)NCC(=O)NCCN2C(=O)S/C(=C\c3ccccc3Cl)C2=O)cc(OC)c1OC	ADAM10 inh 20.5 | ADAM10 confirm inactive | ADAM17 counter inactive
CCCCCCCCN1C(=O)N2Cc3cc(OC)ccc3C2CS1(=O)=O (configuration not stated)	none
Cc1cc(C)cc(NC(=O)O[C@@H]2CC[C@@]34CCCN3C(=O)CCC[C@H]4C2)c1	none (no result: KLK7 zymogen act)
COc1cccc(NC(=O)Nc2c(-c3ccc(C)cc3)nc3ncccn23)c1	none
CCn1nc(C)c(C(=O)Nc2cc(Oc3cc(C)cc(C)c3)cc([N+](=O)[O-])c2)c1C	ADAM10 inh 21.2 | ADAM10 confirm inactive | ADAM17 counter inactive
CCOC(=O)COc1ccc(C(C)c2ccc(NC(=O)OC(C)(C)C)cc2)cc1 (configuration not stated)	ADAM10 inh 20.6 | ADAM10 confirm inactive | ADAM17 counter inactive
CC(=O)c1ccc(NC(=O)COC(=O)c2ccccc2N=Nc2ccc(N(C)C)cc2)cc1	ADAM10 inh 21.6 | ADAM10 confirm inactive | ADAM17 counter inactive

Screens (PubChem BioAssay)
